Experiment [1] can be described thus: Wnt pathway potentiators raising nuclear beta-catenin – imaging, WNT3A-conditioned medium, mouse C2C12, NPC library, primary screen (AID 1117326; in the data active = nuclear beta-catenin stimulation mostly above about 4.2%, no sharp cut-off; inactive = mostly below about 10%; also: reference of the scale not given here). The settings on record: stronger effect = higher value.
A short description of experiment [2]: stimulators of insulin release from INS-1E, primary screen, cell-based, 5 mM glucose, NPC library (AID 1117329;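 active = compound raises insulin release from rat beta cells at 5 mM glucose, no numeric limit stated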; also: reference of the scale not given here). Conditions: rat INS-1E insulin secretion, at 10 µM, stronger effect = higher value.
Experiment [3] in a line: growth inhibition of GSK3B-pretreated HCT116 cells – cell-based, CellTiter-Glo, 0.2 to 20 µM (AID 1117336). Conditions: HCT116 viability after GSK3B inhibitor, at 20 µM, stronger effect = higher value. In general terms: In ATP-based viability assays light output follows the ATP content of the culture.
Experiment [4] is described as follows: inhibition of endothelial tube formation, primary screen, imaging, VEGF stimulated, CD31 staining, tube area, NPC library (AID 1117340;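 active = compound that reduces growth-factor-driven endothelial tube area in a mixed cell culture, no cutoff stated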). Conditions: VEGF-stimulated ADSC/ECFC co-culture, at 10 µM, stronger effect = higher value.
The nature of experiment [5]: GLP1 release stimulators, primary, NCI-H716, NPC library (AID 1117341;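 active = compound raises GLP1 secretion from the human gut endocrine cells, with no numeric limit stated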; also: reference of the scale not given here). The settings on record: NCI-H716 cells, at 10 µM, stronger effect = higher value.
Experiment [6] is described as follows: HCT116 colon cancer cell growth inhibition, primary screen, CellTiter-Glo luminescence, NPC library (AID 1117342;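 active = compounds that lower survival of HCT116 colon cancer cells in the luminescence readout, no numeric limit stated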). Conditions: at 20 µM (top of the series).
The nature of experiment [7]: reduced SW480 viability measured with CellTiter-Glo, NPC library, primary (AID 1117343;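 active = compounds that lower viability of the colon cancer cells in the luminescence readout, with no numeric limit stated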). Conditions: CellTiter-Glo luminescence; at 20 µM (top of the series).
Experiment [8] can be described thus: NPC library primary testing for decreased DLD-1 cell viability via CellTiter-Glo (AID 1117346;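 active = compounds that lower survival of DLD-1 colon cancer cells in the luminescence readout, no cutoff given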). The settings on record: DLD-1 viability, CellTiter-Glo luminescence; at 20 µM (top of the series).

Active and inactive are the calls of the source.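 The calls were made as follows, unless noted: active = compounds lowering colon cancer cell viability after pretreatment blocking the GSK3B kinase; inactive = the rest.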

For `Nc1ccccc1C(=O)OCC(O)CO` (centres undefined), the nuclear beta-catenin stimulation in experiment [1] (at 10 µM) was 3.1% (inactive); in experiment [1] (stimulation, at 2 µM) it was 3.4%. For the same compound, the insulin secretion stimulation in experiment [2] was -1.4% (inactive). In addition, the viability decrease in experiment [3] is -40% (inactive). In addition, the tube area decrease in experiment [4] is 21.1% (inactive). In experiment [5], the GLP1 secretion stimulation is -1.2% (inactive). In addition, the inhibition of viability in experiment [6] was -0.1% (inactive). For the same compound, the results for the viability decrease (inhibition) in experiment [7] and in experiment [8] were -4.5% (inactive) and -4.9% (inactive), respectively.
With `Clc1ccccc1N1CCNCC1`, the nuclear beta-catenin stimulation in experiment [1] (at 10 µM) was 0.1% (inactive); in experiment [1] (stimulation, at 2 µM), -2.2%. Also, the insulin secretion stimulation in experiment [2] is 5.2% (inactive). Further, in experiment [3], the viability decrease is 4.1% (inactive). For the same compound, the tube area decrease in experiment [4] is -12% (active). Also, the GLP1 secretion stimulation in experiment [5] is 3.6% (inactive). Further, the inhibition of viability in experiment [6] is 48.4% (inactive). For the same compound, the figures for the viability decrease (inhibition) in experiment [7] and in experiment [8] were 19% (inactive) and 2% (inactive), respectively.
Consider `Nc1ccc(N)cc1`, for which the nuclear beta-catenin stimulation was -0.1% (inactive) in experiment [1] (at 10 µM) and 0.8% in experiment [1] (stimulation, at 2 µM). The insulin secretion stimulation in experiment [2] is -3.1% (inactive). In addition, the viability decrease in experiment [3] is -2.35% (inactive). In experiment [4], the tube area decrease was -29.4% (inactive). Further, in experiment [5], the GLP1 secretion stimulation is 4.2% (inactive). The inhibition of viability in experiment [6] is 51% (active). The viability decrease (inhibition) in experiment [7] was 84.1% (active); in experiment [8], -15.2% (inactive).
With `O=c1ccc2cc(O[C@@H]3O[C@H](CO)[C@H](O)[C@H](O)[C@H]3O)c(O)cc2o1`, the nuclear beta-catenin stimulation is -0.9% (inactive) in experiment [1] (at 10 µM) and -0.5% in experiment [1] (stimulation, at 2 µM). For the same compound, the insulin secretion stimulation in experiment [2] was 5% (inactive). For the same compound, the viability decrease in experiment [3] is -6.5% (inactive). In experiment [4], the tube area decrease was -14.5% (inactive). Besides, the GLP1 secretion stimulation in experiment [5] was -2.1% (inactive). Further, in experiment [6], the inhibition of viability is 8.5% (inactive). Moreover, the viability decrease (inhibition) in experiment [7] was 13.9% (inactive); in experiment [8] it was -0.6% (inactive).
On to `COc1ccc2c(C(=O)c3ccc(Cl)cc3)c(C)n(CC(=O)O)c2c1`, for which the nuclear beta-catenin stimulation was -0.1% (inactive) in experiment [1] (at 10 µM) and -0.8% in experiment [1] (stimulation, at 2 µM). The insulin secretion stimulation in experiment [2] is 1.05% (inactive). The viability decrease in experiment [3] was 13.7% (inactive). For the same compound, in experiment [4], the tube area decrease was -18.1% (inactive). The GLP1 secretion stimulation in experiment [5] is -0.1% (inactive). In addition, the inhibition of viability in experiment [6] was 8% (inactive). Moreover, the viability decrease (inhibition) is 22.3% (inactive) in experiment [7] and -3.8% (inactive) in experiment [8].
As for `CCOC(=O)NC(C)(C)Cc1ccc(Cl)cc1`, the nuclear beta-catenin stimulation was 7.3% (inactive) in experiment [1] (at 10 µM) and -2.9% in experiment [1] (stimulation, at 2 µM). In addition, in experiment [2], the insulin secretion stimulation is 2.1% (inactive). In addition, the viability decrease in experiment [3] was 13.6% (inactive). In addition, in experiment [4], the tube area decrease was 65.4% (active). In addition, the GLP1 secretion stimulation in experiment [5] was -1.8% (inactive). Besides, the inhibition of viability in experiment [6] is 61.4% (active). Moreover, the viability decrease (inhibition) in experiment [7] is 31.1% (inactive); in experiment [8], 3.85% (inactive).
With `CC(C)(C)c1cc(O)ccc1O`, the nuclear beta-catenin stimulation is 2.1% (inactive) in experiment [1] (at 10 µM) and 2.2% in experiment [1] (stimulation, at 2 µM). The insulin secretion stimulation in experiment [2] is 0% (inactive). Also, in experiment [3], the viability decrease was 11.8% (inactive). In experiment [4], the tube area decrease is 50.3% (active). Also, the GLP1 secretion stimulation in experiment [5] was -1% (inactive). Besides, the inhibition of viability in experiment [6] was -45.9% (inactive). Further, the viability decrease (inhibition) was 17.3% (inactive) in experiment [7] and -12% (inactive) in experiment [8].
`CCC(CC)(CNC(=O)CCCO)c1cccc(OC)c1`: the nuclear beta-catenin stimulation in experiment [1] (at 10 µM) is -1.1% (inactive); in experiment [1] (stimulation, at 2 µM) it was -0.7%. Also, the insulin secretion stimulation in experiment [2] is 0.4% (inactive). In addition, the viability decrease in experiment [3] was -15.7% (inactive). For the same compound, in experiment [4], the tube area decrease was 11.5% (inactive). Also, the GLP1 secretion stimulation in experiment [5] was -1.4% (inactive). In addition, the inhibition of viability in experiment [6] is -6.33% (inactive). The figures for the viability decrease (inhibition) in experiment [7] and in experiment [8] were -5.8% (inactive) and -6.4% (inactive), respectively.
As to `OCCOc1ccccc1`, the nuclear beta-catenin stimulation was 0.5% (inactive) in experiment [1] (at 10 µM) and 0.3% in experiment [1] (stimulation, at 2 µM). Further, in experiment [2], the insulin secretion stimulation is -1.8% (inactive). Besides, the viability decrease in experiment [3] was -10.3% (inactive). The tube area decrease in experiment [4] is 8.6% (inactive). Further, the GLP1 secretion stimulation in experiment [5] is 3.7% (inactive). Moreover, in experiment [6], the inhibition of viability is -10.6% (inactive). For the same compound, the viability decrease (inhibition) in experiment [7] was 24.2% (inactive); in experiment [8] it was -1.2% (inactive).
For `CCC1(c2ccccc2)CCC(=O)NC1=O` (centres undefined), the nuclear beta-catenin stimulation is 0.3% (inactive) in experiment [1] (at 10 µM) and 0.1% in experiment [1] (stimulation, at 2 µM). Also, the insulin secretion stimulation in experiment [2] is -2.9% (inactive). Further, the viability decrease in experiment [3] is -12.8% (inactive). The tube area decrease in experiment [4] is -0.6% (inactive). Also, the GLP1 secretion stimulation in experiment [5] is 2.8% (inactive). In addition, the inhibition of viability in experiment [6] is -2.8% (inactive). In addition, the viability decrease (inhibition) was 49.4% (inactive) in experiment [7] and 6.55% (inactive) in experiment [8].
In the case of `C[C@]12Cc3nonc3C[C@@H]1CC[C@@H]1[C@@H]2CC[C@@]2(C)[C@H]1CC[C@]2(C)O`, the nuclear beta-catenin stimulation in experiment [1] (at 10 µM) was 2.5% (inactive); in experiment [1] (stimulation, at 2 µM), 0.4%. Further, in experiment [2], the insulin secretion stimulation is -2.4% (inactive). In addition, the viability decrease in experiment [3] is 38.9% (inactive). The tube area decrease in experiment [4] was 1.9% (inactive). The GLP1 secretion stimulation in experiment [5] is 3.3% (inactive). Further, in experiment [6], the inhibition of viability was 1.5% (inactive). Further, the figures for the viability decrease (inhibition) in experiment [7] and in experiment [8] were 118% (active) and 61% (active), respectively.
For the compound `NNc1ccccc1`, the nuclear beta-catenin stimulation in experiment [1] (at 10 µM) was 0.8% (inactive); in experiment [1] (stimulation, at 2 µM), 2.4%. Also, the insulin secretion stimulation in experiment [2] is -1.6% (inactive). Also, the viability decrease in experiment [3] is 14.6% (inactive). Further, in experiment [4], the tube area decrease is 26.7% (inactive). Also, in experiment [5], the GLP1 secretion stimulation is 3.7% (inactive). Besides, the inhibition of viability in experiment [6] was -3.85% (inactive). Moreover, the viability decrease (inhibition) was 45% (inactive) in experiment [7] and 21.2% (inactive) in experiment [8].
For `O=c1oc2ccccc2c(O)c1C(CC(O)c1ccc(-c2ccc(Br)cc2)cc1)c1ccccc1` (centres undefined), the nuclear beta-catenin stimulation in experiment [1] (at 10 µM) is 8.3% (inactive); in experiment [1] (stimulation, at 2 µM), 2.6%. The insulin secretion stimulation in experiment [2] was 3.6% (inactive). Besides, the viability decrease in experiment [3] was 100% (active). The tube area decrease in experiment [4] was 2.4% (inactive). Moreover, the GLP1 secretion stimulation in experiment [5] was 23.9% (active). Moreover, the inhibition of viability in experiment [6] was 101% (active). The viability decrease (inhibition) is 122% (active) in experiment [7] and 103% (active) in experiment [8].
As for `CN1CCC(N(Cc2ccccc2)c2ccccc2)CC1`, the nuclear beta-catenin stimulation was 0.1% (inactive) in experiment [1] (at 10 µM) and -3% in experiment [1] (stimulation, at 2 µM). Also, the insulin secretion stimulation in experiment [2] is 14.1% (inactive). Also, the viability decrease in experiment [3] is 24.8% (inactive). Also, the tube area decrease in experiment [4] is -0.1% (inactive). The GLP1 secretion stimulation in experiment [5] was 14.3% (inactive). Further, the inhibition of viability in experiment [6] is 41.7% (inactive). Besides, the results for the viability decrease (inhibition) in experiment [7] and in experiment [8] were 48.7% (inactive) and 23.2% (inactive), respectively.
Turning to `CC(C)=CC1C(C(=O)OCN2C(=O)C3=C(CCCC3)C2=O)C1(C)C` (centres undefined), the nuclear beta-catenin stimulation in experiment [1] (at 10 µM) is 2.5% (inactive); in experiment [1] (stimulation, at 2 µM), 0.7%. Further, the insulin secretion stimulation in experiment [2] was -1.8% (inactive). Besides, the viability decrease in experiment [3] was 34.8% (inactive). In addition, the tube area decrease in experiment [4] was 16% (inactive). The GLP1 secretion stimulation in experiment [5] was -0.5% (inactive). In experiment [6], the inhibition of viability is 38.2% (inactive). The viability decrease (inhibition) in experiment [7] is 63% (active); in experiment [8], 5% (inactive).
In the case of `O=C(CCCCl)c1ccc(F)cc1`, the nuclear beta-catenin stimulation was -0.1% (inactive) in experiment [1] (at 10 µM) and -0.7% in experiment [1] (stimulation, at 2 µM). In addition, the insulin secretion stimulation in experiment [2] was -0.9% (inactive). Further, the viability decrease in experiment [3] was -6.5% (inactive). For the same compound, the tube area decrease in experiment [4] was -3.6% (inactive). The GLP1 secretion stimulation in experiment [5] is 0.1% (inactive). In experiment [6], the inhibition of viability is 3.2% (inactive). The viability decrease (inhibition) in experiment [7] was -14.9% (inactive); in experiment [8], 5.8% (inactive).

Source of the values: PubChem BioAssay.
